# PubChem BioAssay AID2401 (Southern Research Specialized Biocontainment Screening …, 2010)
# In all, about 2,200 compounds went through this assay and about 530 (24%) were called active.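 How the source made its calls: active means inhibition above a set limit at one or more concentrations of the dose series; inactive means inhibition under that limit at every dose.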 The list is a sample of the results. Entries with a potency or affinity are not part of this list.
# Test: S. Typhimurium nonspecific reporter signal inhibition – Salmonella Typhimurium, GFP fluorescence, counter-screen for PhoP regulon inhibitor project, dose response (AID 2401);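 further: S. typhimurium with Mg-insensitive nmpC-GFP reporter grown at 10 µM Mg2+; drop in reporter fluorescence reflects general culture growth inhibition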
# Details: 4 h; series mostly up to 150 µM; inhibition: at the top concentration
row,SMILES,inhibition
1,CCOC(=O)c1sc(NC(=O)Nc2ccc(Cl)cc2)cc1C,-2.19% (inactive)
2,COc1ccccc1NC(=S)NC(=O)C(C)(C)C,-16.6% (inactive)
3,CCc1ccc2[nH]c(=O)c(CN(Cc3ccccc3)C(=O)Nc3ccccc3OC)cc2c1,-16.5% (inactive)
4,COc1ccccc1N1CCN(C(=O)c2cccc3c(=O)c(C)c(-c4ccccc4)oc23)CC1,-10.7% (inactive)
5,CCN1C(=O)N/C(=C/c2ccc(Sc3ccc(C)cc3)o2)C1=O,16.1% (inactive)
6,CC(=O)c1cccc(NC(=O)Nc2cc3sccc3n2C)c1,15.5% (inactive)
7,COc1cc(C2SCC(=O)N2c2nnc(C34CC5CC(CC(C5)C3)C4)s2)cc(OC)c1OC (stereo not drawn),-11.2% (inactive)
8,Brc1ccc(OCCn2ccnc2)cc1,22.6% (inactive)
9,CCCCNC(=O)OC1CCS(=O)(=O)C1 (stereo not drawn),-14.7% (inactive)
10,O=c1c(Cl)c(Cl)cnn1Cc1ccccc1Cl,-23.5% (inactive)
11,Cc1ccc(S(=O)(=O)N(CC(=O)N=Nc2c(O)[nH]c3ccccc23)c2ccc(C)c(C)c2)cc1,1.85% (inactive)
12,Cc1ccccc1C(=O)N(C)Cc1ccccc1,-13.5% (inactive)
13,CCc1nc2cc(Cl)c(Cl)cc2[nH]1,25.5% (inactive)
14,CCn1cc(C(=O)O)c(=O)c2cc(Br)ccc21,26.6% (inactive)
15,Cc1ccc(S(=O)(=O)c2cn(Cc3ccc(F)cc3)c3cc4c(cc3c2=O)OCO4)cc1,11.5% (inactive)
16,O=C(Cn1nc(Cc2cccnc2)c2ccccc2c1=O)NCc1ccc2c(c1)OCO2,-18.9% (inactive)
17,O=C(O)c1cc(NCc2ccc3c(c2)OCO3)ccc1N1CCOCC1,-11.9% (inactive)
18,COc1ccc(OC)c(-c2cc(C(=O)Nc3c(C)nn(Cc4ccccc4)c3C)no2)c1,9.76% (inactive)
19,CCS(=O)(=O)Nc1cc(C(=O)OC)ccc1C(=O)OC,-28.1% (inactive)
20,Cn1nnnc1SCC(=O)NC1CCCCC1,-26.8% (inactive)
21,COC(=O)c1ccc(NC(=S)Nc2ccc3ccccc3c2)cc1,0.98% (inactive)
22,Cc1nn2c(=O)cc(CSc3nc4ccccc4[nH]3)nc2s1,-16.9% (inactive)
23,CCn1ncc(/C=C/C(=O)NCc2cn(C)nc2C)c1C,-28% (inactive)

row,SMILES,inhibition
1,COc1ccc(S(=O)(=O)N2CCN(Cc3ccccc3)CC2)cc1,-13.4% (inactive)
2,CCN(CC)S(=O)(=O)c1ccc2[nH]cc(C(=O)NCCc3ccccc3)c(=O)c2c1,-2.33% (inactive)
3,Cc1ccc(C)c(NC(=O)C(Sc2nnc(-c3cccs3)o2)c2ccccc2)c1 (stereo not drawn),13.8% (inactive)
4,CN(c1ccccc1)S(=O)(=O)c1ccc(C(=O)Nc2nnc(-c3ccc(F)cc3)o2)cc1,3.22% (inactive)
5,Oc1ccc(Br)cc1-c1nc2cnccn2c1NC1CCCCC1,-17.6% (inactive)
6,O=C(Nc1ccccn1)NC1CCCCC1,-23.9% (inactive)
7,COc1ccc(N2C(=O)C3CCCN3C2c2cccc(C)c2)cc1Cl (stereo not drawn),-11.8% (inactive)
8,O=C(/C=C/c1ccco1)N/C(=C\c1ccccc1)C(=O)NCCc1nc2ccccc2[nH]1,7.59% (inactive)
9,Cc1ccccc1Nc1nnc(SCC(=O)NC2CCCc3ccccc32)s1 (stereo not drawn),7.38% (inactive)
10,CC(C(=O)NC1CCCc2ccccc21)N1CCN(Cc2ccc3c(c2)OCO3)CC1 (stereo not drawn),16.4% (inactive)
11,Cc1ccc(CNc2oc(-c3cccs3)nc2C#N)cc1,-1.55% (inactive)
12,CN(CC(=O)N1CCN(c2ccccn2)CC1)S(=O)(=O)c1ccc2ccccc2c1,-0.24% (inactive)
13,COc1ccc(C2C(C#N)=C(N)OC3=C2C(=O)CCC3)cc1Cn1cc([N+](=O)[O-])cn1 (stereo not drawn),12.2% (inactive)
14,COc1ccc(Nc2nnc(SCc3cn4c(C)cccc4n3)s2)cc1,15.9% (inactive)
15,Clc1ccc(Nc2ccc(NCc3ccccc3)nn2)cc1,33.6% (inactive)
16,Cc1cc(N/N=C/c2cccc(Cl)c2)nc(NCc2ccccc2)n1,-33% (inactive)
17,Cc1ccc(NC(=O)CSc2nnc(C3CCCCC3)n2N)cc1F,-18.6% (inactive)
18,CCOc1ccc2nc(COC(=O)c3ccco3)c(C(C)=O)[n+]([O-])c2c1,-18.2% (inactive)
19,O=C(Nc1ccc(Br)cc1)c1ccc(F)c(S(=O)(=O)NCc2cccs2)c1,-27.7% (inactive)
20,NCCCCCc1nnc(SCc2ccc(Cl)c(Cl)c2)o1,1.67% (inactive)
21,O=C(Cn1cc[n+](CC(=O)c2ccccc2)c1)c1ccccc1,-18.9% (inactive)
22,CC(C)(C)c1n[nH]c(=S)n(/N=C/c2cccs2)c1=O,-21.7% (inactive)
23,N#CC1=C(N)SC(N)=C(C#N)C1c1ccc([N+](=O)[O-])cc1,-16.9% (inactive)

row,SMILES,inhibition
1,Cc1cc(Oc2ccc(-c3nnc(-c4ccccc4)o3)cc2[N+](=O)[O-])ccc1Cl,-20.9% (inactive)
2,Cc1ccccc1OCCSCc1nc2ccccc2[nH]1,17.8% (inactive)
3,O=C(CCN1C(=O)c2ccccc2S1(=O)=O)Nc1ccc2c(c1)OCCO2,-18.3% (inactive)
4,COc1ccc(OC)c(S(=O)(=O)N2c3cc(F)ccc3CCC2C)c1 (stereo not drawn),-21.7% (inactive)
5,O=C(NNc1c2ccccc2nc2ccccc12)c1cccc(O)c1,17.4% (inactive)
6,CC1(C)CC(=O)c2c(nc3ccccc3c2N)C1,9.98% (inactive)
7,Nc1nnc(SCc2ccc(F)cc2Cl)s1,-55% (inactive)
8,CNC(=O)CN(c1ccc(F)cc1)S(=O)(=O)c1cc(C)ccc1OC,-28.5% (inactive)
9,CN1CCCC(OC(=O)CCCC(=O)OC2CCCN(C)C2)C1 (stereo not drawn),-24.7% (inactive)
10,Cc1ccc2[nH]c3c(=O)n(CCc4cnc[nH]4)cnc3c2c1,-30.1% (inactive)
11,Cc1ccc(C(=O)COC(=O)CNS(=O)(=O)c2ccccc2)cc1[N+](=O)[O-],-25.7% (inactive)
12,CC(C)n1cc(C(=O)N2CCCC(N3CCN(c4ccc(F)cc4)CC3)C2)cn1 (stereo not drawn),-29.9% (inactive)
13,CCn1cc(C(C)(C)C)c(C#N)c1NC(C)=O,-3.54% (inactive)
14,O=C(NC1CCCCC1)n1c(=O)oc2ccc(Cl)cc21,31.2% (inactive)
15,O=C(CCN1C(=O)C2C3C=CC(C3)C2C1=O)N1CCN(c2cccc(Cl)c2)CC1 (stereo not drawn),-20.2% (inactive)
16,Cc1cccc(OCC(=O)N(Cc2cccs2)C2CCS(=O)(=O)C2)c1C (stereo not drawn),-19.3% (inactive)
17,CC(C)Oc1cccc(C(=O)NC(=S)Nc2ccccc2)c1,-26% (inactive)
18,CC(C)OC(=O)c1ccc(NC(=O)c2ccccc2)cc1,-13.3% (inactive)
19,COc1ccc(Oc2coc3cc(OC(=O)c4cccs4)ccc3c2=O)cc1,-16.5% (inactive)
20,COC(=O)c1ccc(NC(=O)c2ccc(N(C)S(C)(=O)=O)cc2)cc1,-11.4% (inactive)
21,O=C(CCCCCNc1nc(=S)[nH]c2ccccc12)NCCc1c[nH]c2ccccc12,-31.1% (inactive)
22,O=C(NNC(=O)c1ccccc1-n1cccc1)c1ccc(Cl)c(Cl)c1,-29.7% (inactive)
23,Cc1ccccc1NC(=S)N(CCCN1CCOCC1)Cc1ccccn1,-8.55% (inactive)

row,SMILES,inhibition
1,CCN1CCN(C(=O)c2ccc(COc3ccc(Cl)cc3)o2)CC1,-14.7% (inactive)
2,CCOc1ccc(/C=N/O)cc1,-9.74% (inactive)
3,CCOc1ccc(CCNC(=O)c2cc3sc(Cl)cc3n2C)cc1OCC,-12.1% (inactive)
4,COc1ccc(C)cc1C(=O)CCC(=O)Nc1ccccc1N1CCOCC1,-8.09% (inactive)
5,C#CCOc1ccc(/C=N/O)cc1Cl,-5% (inactive)
6,COc1ccc(C(C(=O)NC2CCCC2)N(C(=O)c2ccoc2C)c2cc(C)cc(C)c2)cc1 (stereo not drawn),-8.71% (inactive)
7,COc1ccc(NS(=O)(=O)c2cc(C)ccc2NC(=O)c2cc(C)oc2C)cc1,-4.38% (inactive)
8,Cc1cc2oc(=O)cc(CSc3nc(N)cc(N)n3)c2cc1C,-31.2% (inactive)
9,O=C(CSc1nncs1)Nc1ccc2c(c1)OCCO2,-24.4% (inactive)
10,CCOc1ccc(OCc2ccc(C(=O)N3CCc4ccccc4C3)o2)cc1,-19% (inactive)
11,Cc1cc(C(=O)NCc2cccs2)cs1,-11.6% (inactive)
12,COc1ccc2[nH]c(S(=O)Cc3ncc(C)c(OC)c3C)nc2c1 (stereo not drawn),-33.3% (inactive)
13,Cc1ccc(C(C)C)c(OCC(=O)Nn2c(=O)[nH]c3ccccc3c2=O)c1,-26.8% (inactive)
14,O=C(NC1CC1)C1=NOC(CNc2ncc(C(F)(F)F)cc2Cl)C1 (stereo not drawn),-15% (inactive)
15,O=C(Cc1n[nH]c(=O)c2ccccc12)OCC(=O)c1ccc2c(c1)OCCO2,21.7% (inactive)
16,c1ccc(Cc2nnc(-c3ccccc3)o2)cc1,-23.2% (inactive)
17,COc1ccc(NC(=O)CN2CCCCC2)c([N+](=O)[O-])c1,-10.1% (inactive)
18,CC(C)Cc1oc(C(=O)O)cc1CN1CCOCC1,3.36% (inactive)
19,Oc1ccccc1CN1CCCN(Cc2ccccc2O)C1,-20.8% (inactive)
20,CC(C)(C)c1ccc(C(=O)NC(=S)NCc2cccnc2)cc1,-17.4% (inactive)
21,O=C(Nc1nc2cc3c(cc2s1)OCO3)C1=COCCO1,-4.16% (inactive)
22,CCOc1ccc(CSC(CC(=O)O)C(=O)O)cc1 (stereo not drawn),-4.91% (inactive)
23,O=C(CSc1ncnc2ccccc12)Nc1cc(S(=O)(=O)N2CCCCC2)ccc1Cl,19.2% (inactive)

row,SMILES,inhibition
1,Cc1ccc(CCNC(=O)C2CCN(S(=O)(=O)N3CCCC3)CC2)cc1,-28.9% (inactive)
2,COc1ccc(CN2CCOCC2)cc1Br,-7.96% (inactive)
3,COc1ccc(C(=O)Oc2c(CN3CCOCC3)cc(Cl)c3cccnc23)cc1,-5.79% (inactive)
4,COc1ccc(CCNC(=O)c2ccc(CN3CCOCC3)cc2)cc1,15.6% (inactive)
5,N#Cc1ccc(COC(=O)c2ccc3c(=O)[nH]c(CN4CCOCC4)nc3c2)cc1,-22.3% (inactive)
6,COc1ccc(C2C(C(=O)c3cccs3)=C(O)C(=O)N2c2nnc(C)s2)cc1OC (stereo not drawn),-21.4% (inactive)
7,CCC(CC)C(=O)Nc1cccc(C(=O)N2CCCC2)c1,-16.5% (inactive)
8,c1ccn2c(CNc3ncnc4sccc34)nnc2c1,-28% (inactive)
9,Cc1cc(C)c2cc(CN(Cc3cccnc3)C(=O)c3ccc(F)cc3)c(Cl)nc2c1,-19.2% (inactive)
10,c1ccc(C2(CNc3ccccn3)CCCC2)cc1,0.11% (inactive)
11,O=c1[nH]c(CSc2ncc(-c3ccc(F)cc3)n2Cc2ccco2)nc2ccccc12,-10.5% (inactive)
12,CC(C)(C)C1CCC2(CC1)Nc1cccc3cccc(c13)N2,15.8% (inactive)
13,CCn1c2ccccc2c2cc(NC(=O)C(C)Oc3ccccc3)ccc21 (stereo not drawn),-20% (inactive)
14,COc1cccc(N(C(=O)c2ccco2)c2nc(-c3sc(NC(=O)c4ccco4)nc3C)cs2)c1,25.6% (inactive)
15,Cc1ccc(Nc2nc(N)nc(CC#N)n2)cc1,-12.2% (inactive)
16,C/C(CC(=O)Nc1ccc(Cl)c(C(F)(F)F)c1)=N\NC(=O)c1cccc(O)c1,7.3% (inactive)
17,CCCCCC(=O)Nc1ccc2ccccc2c1,-15.9% (inactive)
18,CC1CC(C)CN(CCCNC(=O)C2CCC(=O)N2C2CCCC2)C1 (stereo not drawn),-29.9% (inactive)
19,Cc1ccc(NC2CC(=O)N(Cc3ccccc3)C2=O)cc1 (stereo not drawn),-22.2% (inactive)
20,Cc1ccc(-n2nc(-c3ccc(N)cc3)cc2N)cc1,8.99% (inactive)
21,CC(C)=CCN1CCN(Cc2ccoc2)CC1CCO (stereo not drawn),-13.7% (inactive)
